Test results: PubChem BioAssay (EPA / NIEHS)
Inconclusive results are not listed. Calls of active or inactive are those of the source. How the source made its calls: active means hit-call score of the fitted dose curve at least 0.9, where 1 is the maximum; inconclusive means response in the unintended direction; inactive means score below 0.9.

test: Tanguay_ZF_120hpf_BRAI_legacy: (Legacy) Oregon State University Tanguay Lab 120 Hour Post-fertilization zebrafish Assay for Brain Malformation (AID 2283641)
Protocol: Tanguay_ZF_120hpf_legacy is a whole embryo, multiplexed endpoint assay using zebrafish larvae exposed for 120 hours post fertilization on a 96-well plate.Tanguay_ZF_120hpf_BRAI_legacy is one of one assay component(s) measured or calculated from the Tanguay_ZF_120hpf_legacy assay. It is designed to make measurements of zebrafish development as detected with brightfield microscopy of developing zebrafish embryos.Data from the assay component Tanguay_ZF_120hpf_BRAI_legacy was analyzed into 1 assay endpoints. This assay endpoint, Tanguay_ZF_120hpf_BRAI_legacy, was analyzed in the positive analysis fitting direction relative to DMSO as the negative control and baseline of activity. Using a type of morphology reporter, gain-of-signal activity can be used to understand changes in developmentals as they relate to the whole embryo. To generalize the intended target to other relatable targets, this assay endpoint is annotated to the zebrafish development intended target family, where the subfamily is brain morphogenesis.
Zebrafish husbandry: Tropical 5D wild-type adult zebrafish were housed in at an approximate density of 1000 per 100 gallon tank at the Sinnhuber Aquatic Research Laboratory, Oregon State University, Corvallis, OR. Each tank was kept at standard laboratory conditions of 28C on a 14-h light/10-h dark photoperiod in fish water consisting of reverse osmosis water supplemented with a commercially available salt (Instant Ocean). Spawning funnels were placed into the tanks the night prior, and embryos were collected and staged. […] Ten microliters of each row of dilution plate 2 was added to 2 exposure plates. The final DMSO concentration used was 0.64% (vol/vol). Thirty-two embryos were also exposed to 5uM trimethyltin chloride (positive control). Plates were sealed to prevent evaporation and foil covered to reduce light exposure and kept in a 28C incubator. Embryos were statically exposed until 120 hpf. At 24 hpf, embryos were assessed for photomotor response using a custom photomotor response analysis tool (PRAT) and for developmental toxicity endpoints (MO24: mortality at 24 hpf, DP: developmental progression, SM: spontaneous movement, and NC: notochord distortion). At 120 hpf, locomotor activity was measured using Viewpoint Zebralab and assessed for 18 endpoints. Zebrafish acquisition and analysis program (ZAAP), a custom program designed to inventory, acquire, and manage zebrafish data, was used to collect developmental endpoints as either present or absent (i.e., binary responses were recorded). If mortality occurred for an embryo (at either 24 or 120 hpf), the non-mortality endpoints were not measured.

Row | SMILES | AC50 | outcome
1 | CCCCC=O | 54.8 µM (active) | 
2 | O=C(CCCN1CCC(O)(c2ccc(Cl)cc2)CC1)c1ccc(F)cc1 | 4.16 µM (active) | 
3 | CC(=O)Nc1ccc(O)cc1 |  | inactive
4 | N=C(N)c1ccc(OCCCCCOc2ccc(C(=N)N)cc2)cc1 |  | inactive
5 | CCCCCCCCCCCCOS(=O)(=O)O |  | inactive
6 | CCC(C)c1ccccc1O (stereo unspecified) |  | inactive
7 | CN(Cc1cnc2nc(N)nc(N)c2n1)c1ccc(C(=O)N[C@@H](CCC(=O)O)C(=O)O)cc1 |  | inactive
8 | CCCCC(CC)C(=O)O (stereo unspecified) |  | inactive
9 | CCCCCCCCCCCCCCC |  | inactive
10 | OCC(CO)(CBr)CBr |  | inactive
11 | Cc1[nH]nc2c1N=C(c1ccccc1Cl)c1cc([N+](=O)[O-])ccc1N2 |  | inactive
